This note sets out measurements from PubChem BioAssay (NCATS).

The nature of assay [1]: Cell Viability - H-4-II-E (AID 543).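 Further: cells exposed to compound for 40 hours; nearly all actives have a fitted effect of over 35% in size.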 Further: potency means the concentration at half of the fitted maximal effect. The essentials:
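AC50 from Hill-modelled qHTS concentration-response curves. H-4-II-E rat hepatoma cells in complete medium, 40 hr exposure at 37 °C, viability by CellTiter-Glo ATP luminescence.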

Assay [2] in a line: Cell Viability - Renal Proximal Tubule (AID 545).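 Further: cells exposed to compound for 40 hours; 0% = DMSO only and -100% = 100 µM tamoxifen; nearly all actives have a fitted effect of over 40% in size.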 As to conditions: renal proximal tubule cells viability, primary cells of rat origin; activity change, negative = cytotoxicity: at 91.7 µM (top of the series). The essentials:
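Primary rat renal proximal tubule cells (1000/well) were treated with compounds for 40 hr at 37 °C in complete medium. Intracellular ATP was measured by CellTiter-Glo luminescence, and AC50 values came from Hill-equation fits of concentration-response data.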

The nature of assay [3]: Cell Viability - LYMP2-001 (AID 921). Further: nearly all actives have a fitted effect of over 70% in size. Further: potency means the concentration at half of the fitted maximal effect. The method, boiled down: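 Human lymphoblastoid cells (Coriell), 2500 per well, were preincubated 5 hr at 37 C, then exposed to compounds in complete medium for 24 hr at 37 C. Cellular ATP was read by CellTiter-Glo luminescence; AC50 from Hill fits of concentration-response data.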
A short description of assay [4]: MultiTox-Fluor Cytotoxicity Assay - LYMP1-001 - Live Cells (AID 947).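 Further: 0% = DMSO only and full inhibition = tetraoctylammonium bromide control.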
The nature of assay [5]: Cell Viability - LYMP2-003 (AID 965).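 Further: cells exposed to compounds for 24 h before reading; 0% = DMSO only and full effect = 92 µM tetraoctylammonium bromide; nearly all actives have a fitted effect of over 50% in size.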 The method, boiled down:
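Human lymphoblastoid cells (2500/well) were pre-incubated 5 hr at 37 C, then exposed to compounds over a concentration range for 24 hr at 37 C. Intracellular ATP was read by CellTiter-Glo luminescence; AC50 came from Hill-equation fits.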

A short description of assay [6]: Cell Viability - LYMP2-004 (AID 966). Further: nearly all actives have a fitted effect of over 65% in size. Further: potency means the concentration at half of the fitted maximal effect.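 On activity change, negative = cytotoxicity: plate controls were DMSO only for no effect and tetraoctylammonium bromide control for full effect.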 The essentials:
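Viable-cell number estimated from ATP luminescence (CellTiter-Glo) in 2500 human lymphoblastoid cells/well after 24 hr at 37 C with compound. AC50 fitted to the standard Hill equation.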

The nature of assay [7]: Cell Viability - LYMP2-005 (AID 967).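 Further: plate controls were DMSO only for no effect and 92 µM tetraoctylammonium bromide control for full effect.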 The method, boiled down:
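CellTiter-Glo luminescence (cellular ATP) read-out; LYMP2-005 lymphoblastoid cells, 2500/well, 5 h pre-incubation, then 24 h compound exposure at 37 C in complete medium. Tetraoctylammonium bromide positive control; AC50 by standard Hill fit.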

Assay [8] in a line: Cell Viability - LYMP2-011 (AID 969).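 Further: 0% = DMSO only and full inhibition = 92 µM tetraoctylammonium bromide; nearly all actives have a fitted effect of over 60% in size.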 The method, boiled down:
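Cells seeded at 2500 per well rest 5 hr before compound addition, then incubate 24 hr at 37 C. CellTiter-Glo reagent is added for 30 min at room temperature before luminescence detection.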

A short description of assay [9]: Cell Viability - LYMP2-019 (AID 973).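 Further: 0% = DMSO alone and full effect = 92 µM tetraoctylammonium bromide; nearly all actives have a fitted effect of over 55% in size.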 The essentials: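 AC50 values come from Hill-equation modelling of qHTS concentration-response curves, where viability is measured as luciferase-based ATP luminescence in the lymphoblastoid line after 24 hr compound exposure in complete culture medium.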
A short description of assay [10]: Cell Viability - LYMP2-021 (AID 974).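 Further: compound exposure lasts 24 hours at 37 °C; nearly all actives have a fitted effect of over 55% in size.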 Further: potency means the concentration at half of the fitted maximal effect. On activity change, negative = cytotoxicity: on the % scale 0 is the no-effect control and ±100 the full control effect. The essentials: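 In qHTS format, compounds are tested against 2500 lymphoblastoid cells per well for 24 h; viable cell number is inferred from ATP-driven luciferase light, and Hill-equation fitting yields AC50 values.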
Assay [11] can be described thus: Cell Viability - LYMP2-002 (AID 977).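 Further: plate controls were DMSO only for no effect and 92 µM tetraoctylammonium bromide for full effect.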 The essentials: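 Human lymphoblastoid cells (2500/well) in complete medium were preincubated 5 hr at 37 C, then exposed to compounds for 24 hr at 37 C. Intracellular ATP was read by CellTiter-Glo luminescence; AC50 came from Hill-equation concentration-response fits.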
Assay [12] is described as follows: Cell Viability - LYMP2-007 (AID 979).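 Further: cells exposed to compound for 24 h before reading; 0% = DMSO only and the negative end = 92 µM tetraoctylammonium bromide; nearly all actives have a fitted effect of over 60% in size.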 The essentials: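 Measured via luciferase-based ATP quantitation: lymphoblastoid cells, 24 hr compound exposure at 37 C, AC50 from Hill fits.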
Assay [13] is described as follows: Cell Viability - LYMP2-012 (AID 982).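 Further: cellular ATP by luciferase luminescence where a drop means cytotoxicity; cells exposed to compound for one day before reading; nearly all actives have a fitted effect of over 55% in size.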 Further: potency means the concentration at half of the fitted maximal effect.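 On activity change, negative = cytotoxicity: 0% = DMSO only and full loss = 92 µM tetraoctylammonium bromide.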
The nature of assay [14]: Cell Viability - LYMP2-014 (AID 983). Further: nearly all actives have a fitted effect of over 50% in size. Further: potency means the concentration at half of the fitted maximal effect.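 On activity change, negative = cytotoxicity: plate controls were DMSO only for no effect and 92 µM tetraoctylammonium bromide for full effect.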 The essentials:
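Quantitative HTS in lymphoblastoid cells: 24 hr compound exposure, then CellTiter-Glo ATP luminescence. Positive control was tetraoctylammonium bromide, 6.4pM to 92 uM.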

Assay [15] in a line: Cell Viability - LYMP2-016 (AID 984). Further: on the % scale 0 is the no-effect control and ±100 the full control effect; nearly all actives have a fitted effect of over 55% in size. The essentials: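 Human lymphoblastoid cells (LYMP2-016), 2500/well in complete medium, preincubated 5 hr at 37 C, then compound-treated 24 hr at 37 C. Intracellular ATP read by CellTiter-Glo luminescence after 30 min at room temperature; AC50 from Hill-equation concentration-response fits.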
A short description of assay [16]: Cell Viability - LYMP2-020 (AID 986). Further: nearly all actives have a fitted effect of over 55% in size. Further: potency means the concentration at half of the fitted maximal effect. The method, boiled down: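 Cells at 2500 per well receive a 24 hr compound exposure at 37 C. Viability is measured as ATP-dependent luciferase luminescence, with AC50 modeled from qHTS concentration-response curves.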
A short description of assay [17]: qHTS assay for small molecule agonists of retinoid X receptor alpha signaling (AID 588544). The following applies: HEK293T RXRa-UAS-bla, beta-lactamase reporter, 18 h; 530 nm emission. For orientation: Quantitative high-throughput screening tests each substance at several concentrations.
Assay [18] has as its target Voltage-gated inwardly rectifying potassium channel KCNH2 (Homo sapiens) (UniProt Q12809). Briefly: qHTS Assay for Small Molecule Inhibitors of the Human hERG Channel Activity (AID 588834).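 Further: lower thallium flux fluorescence means stronger hERG block; nearly all actives have a fitted effect of over 50% in size.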 Further: potency means the concentration at half of the fitted maximal effect. The essentials:
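In hERG-transduced U2OS cells, dye-loaded for 1 hr at room temperature in dark, test compounds incubated 10 min at 37 °C before thallium stimulation. AC50 values derived by Hill modelling of concentration-response.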

The nature of assay [19]: qHTS assay for small molecule activators of the p53 signaling pathway (AID 651743; active means well fitted activation curve with a large enough effect in the signal ratio, not every such curve was filed as active; the % refers to the signal ratio; further: % of control where 0% means no effect). As to conditions: HCT-116 p53RE-bla, beta-lactamase FRET ratio, 16 h; activation: stronger effect = higher value. The method, boiled down:
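A beta-lactamase reporter under p53 response element control, stably carried by HCT-116 cells, reported pathway activation. Test compounds were applied for 16 hours at 37 C, and fluorescence was measured 2 hours after adding the B/G FRET substrate.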

Assay [20] is described as follows: qHTS assay for small molecule disruptors of the mitochondrial membrane potential - 1 hr assay (AID 651754; calls by dose curve; further: nearly all actives have a fitted effect of over 35% in size; further: potency means the concentration at half of the fitted maximal effect). The essentials: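 In this qHTS format, a 1 hr compound treatment of HepG2 cells precedes Mito-MPS staining, and membrane potential is judged from aggregate (red) against monomer (green) fluorescence intensity.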

Values joined by “and” are separate entries in the source; they are usually repeats but may differ in a detail not shown here. Identical values can stand only once. Inconclusive results are not listed. Active and inactive are the calls of the source. Unless noted, the call rests on the fitted dose curve; in most records, active means well fitted curve in the direction sought with a large enough effect; inconclusive means small, poorly fitted or top-dose-only effect, or another doubt; inactive means no such curve, though single readings can be large; an effect the other way counts as inactive or inconclusive.

Sequence of Voltage-gated inwardly rectifying potassium channel KCNH2 (Homo sapiens) (Q12809 whole entry, looked up): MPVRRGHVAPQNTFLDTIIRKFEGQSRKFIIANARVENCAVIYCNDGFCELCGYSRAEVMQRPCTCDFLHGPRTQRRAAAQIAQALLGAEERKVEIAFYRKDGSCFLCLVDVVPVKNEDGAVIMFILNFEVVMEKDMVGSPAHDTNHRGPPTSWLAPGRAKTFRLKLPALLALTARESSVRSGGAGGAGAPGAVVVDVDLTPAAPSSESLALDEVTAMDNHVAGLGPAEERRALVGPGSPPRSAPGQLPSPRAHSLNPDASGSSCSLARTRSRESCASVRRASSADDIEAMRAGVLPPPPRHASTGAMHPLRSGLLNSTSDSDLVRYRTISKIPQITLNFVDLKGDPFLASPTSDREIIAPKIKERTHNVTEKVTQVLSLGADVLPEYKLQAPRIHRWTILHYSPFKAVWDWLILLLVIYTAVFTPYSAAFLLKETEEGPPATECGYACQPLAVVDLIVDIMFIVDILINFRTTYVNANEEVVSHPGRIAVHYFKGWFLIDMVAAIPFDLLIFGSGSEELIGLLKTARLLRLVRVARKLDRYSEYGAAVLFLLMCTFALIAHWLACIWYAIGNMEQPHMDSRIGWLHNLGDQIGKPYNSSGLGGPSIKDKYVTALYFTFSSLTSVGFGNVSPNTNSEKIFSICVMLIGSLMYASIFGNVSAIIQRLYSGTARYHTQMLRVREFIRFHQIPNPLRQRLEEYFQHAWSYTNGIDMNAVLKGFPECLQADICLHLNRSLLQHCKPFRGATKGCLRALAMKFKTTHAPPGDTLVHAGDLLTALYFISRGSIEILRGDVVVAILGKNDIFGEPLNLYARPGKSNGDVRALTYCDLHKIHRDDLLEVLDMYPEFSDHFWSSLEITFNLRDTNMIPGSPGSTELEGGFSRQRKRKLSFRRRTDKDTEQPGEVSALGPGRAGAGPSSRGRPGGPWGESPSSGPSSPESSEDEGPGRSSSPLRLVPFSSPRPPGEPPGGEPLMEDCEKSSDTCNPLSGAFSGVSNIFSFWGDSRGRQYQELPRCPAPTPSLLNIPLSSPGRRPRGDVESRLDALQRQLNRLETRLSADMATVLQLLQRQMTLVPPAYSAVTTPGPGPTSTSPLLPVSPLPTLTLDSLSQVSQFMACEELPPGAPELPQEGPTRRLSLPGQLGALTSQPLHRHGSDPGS

As for `CCNC(=S)NCC`, the Potency result in assay [1], in [2], in assay [3], in [4], in assay [5] and in assay [6] was “inactive” throughout. Besides, the Potency result in assay [7], in [8], in assay [9], in assay [10], in [11] and in assay [12] was “inactive” throughout. For the same compound, the Potency entry in [13], in assay [14], in assay [15], in assay [16], in [18] and in assay [20] was “inactive” throughout. The max response in [17] was -2.72%. Further, in assay [19], the activation is -0.196% (inactive).
As for `CC(=O)OC1CC(C)OC(C)O1` (stereo not given), the Potency entry in assay [1], in assay [2], in assay [3], in assay [4], in assay [5] and in assay [6] was “inactive” throughout. For the same compound, the Potency entry in assay [7], in assay [8], in assay [9], in assay [10], in [11] and in assay [12] was “inactive” throughout. The Potency entry in [13], in assay [14], in assay [15], in [16], in assay [18] and in [20] was “inactive” throughout. For the same compound, the max response in [17] is -9.84% and -8.03%.
Turning to `CCCC(=O)OC(=O)CCC`, the Potency entry in [1], in assay [2], in assay [3], in [4], in assay [5] and in [6] was “inactive” each time. Further, the Potency result in [8], in assay [9], in assay [10], in assay [11], in assay [12] and in [13] was “inactive” throughout. The Potency result in assay [14], in [15], in assay [16], in assay [18] and in [20] was “inactive” each time. The max response in assay [17] is 16.4% and -19.3%. For the same compound, the activation in assay [19] was 0.746% (inactive) and 0.239% (inactive).
`COc1ccc(C(=O)Nc2ccccc2)cc1[N+](=O)[O-]`: the Potency result in assay [1], in assay [2], in assay [3], in assay [4], in assay [5] and in assay [6] was “inactive” in each case. The Potency entry in assay [7], in [8], in [9], in assay [10], in [11] and in assay [12] was “inactive” throughout. Besides, the Potency entry in assay [13], in assay [14], in assay [15] and in [18] was “inactive” each time. Further, the activation in [19] is -6.78% (inactive). Also, the Potency in assay [20] was 33.5 µM (active).
As to `CCCCCCCCOc1ccc(C(=O)O)cc1`, the Potency result in assay [1], in [2], in assay [3], in assay [4], in assay [5] and in assay [6] was “inactive” each time. Moreover, the Potency entry in [7], in [8], in assay [9], in assay [10], in assay [11] and in [12] was “inactive” throughout. Also, the Potency result in assay [13], in assay [14], in assay [15], in assay [16], in assay [18] and in assay [20] was “inactive” in each case. Moreover, in assay [17], the max response was -15.5%. For the same compound, the activation in assay [19] was 4.64% (inactive).
Consider `CC(=O)c1ccc(Cl)c(Cl)c1Cl`, for which the Potency result in assay [1], in assay [2], in [3], in assay [4], in assay [5] and in assay [6] was “inactive” throughout. Also, the Potency entry in assay [7], in [8], in [9], in assay [10], in assay [11] and in assay [12] was “inactive” in each case. In addition, the Potency result in assay [13], in assay [14], in [15], in assay [16], in assay [18] and in assay [20] was “inactive” each time. Also, the max response in [17] was -2.84%. Besides, the activation in [19] was -1.64% (inactive).
Turning to `CCC(Cl)CC(Cl)C(Cl)C(Cl)C(Cl)C(C)Cl` (stereo not given), the Potency result in [1], in assay [2], in [3], in assay [4], in assay [5] and in assay [6] was “inactive” each time. In addition, the Potency result in assay [7], in assay [8], in [9], in [10], in [11] and in assay [12] was “inactive” in each case. The Potency entry in assay [13], in assay [14], in assay [15], in assay [16] and in [20] was “inactive” each time. Besides, the max response in assay [17] is -26.2%.
On to `Oc1ccc(O)c2c(O)cccc12`, for which the Potency result in [2], in assay [4] and in assay [18] was “inactive” throughout. Besides, the Potency was 50.1 µM (active) in assay [3], 50.1 µM (active) in [6], 50.1 µM (active) in [10] and 23.7 µM (active) in assay [20]. In addition, the max response in assay [17] is -16.7%. Besides, the activation in assay [19] is -2.36% (inactive).
On to `c1ccc2c(c1)ccc1ccccc12`, for which the Potency result in [1], in assay [2], in [3], in assay [4], in assay [5] and in [6] was “inactive” each time. Further, the Potency result in assay [8], in assay [9], in assay [10], in assay [11], in assay [12] and in assay [13] was “inactive” each time. Also, the Potency result in assay [14], in assay [15], in assay [16], in assay [18] and in assay [20] was “inactive” throughout. Moreover, the max response in assay [17] was -6.28%. Further, the activation in [19] was -2.61% (inactive) and 2.1% (inactive).
On to `CN(C)c1ccc(C(=N)c2ccc(N(C)C)cc2)cc1`, for which the Potency was 12.6 µM (active) in assay [1]; 31.6 µM (active) in assay [3]; 39.8 µM (active) in [13]; 39.8 µM (active) in assay [14]; 39.8 µM (active) in assay [16]; 15.8 µM (active) in assay [18]. Moreover, the Potency entry in assay [7] was “inactive”. Moreover, the activation in assay [19] was 11.1% (inactive).
